Reference: PubChem BioAssay (NCATS)
“And” between values parts separate entries of the source, which are not always exact repeats. Identical values can stand only once. Results filed as inconclusive are left out. The source made the active and inactive calls. Unless noted, calls come from the whole dose curve; as a rule, active = well fitted curve in the direction sought with a large enough effect; inconclusive = small, poorly fitted or top-dose-only effect, or another doubt; inactive = no such curve, though single readings can be large; an effect the other way counts as inactive or inconclusive.

Experiments:
[1] = Cell Viability - HepG2 (AID 433; calls by dose curve;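 note: potency is the fitted concentration of half-maximal effect; potency for ATP loss meaning cytotoxicity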); conditions: qHTS
In short: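 Cytotoxicity is scored as loss of intracellular ATP in HepG2 cells exposed to compounds for 40 h. Concentration-response curves, normalized to DMSO and 100 uM tamoxifen, give AC50 values.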

[2] = Cell Viability - N2a (AID 540); conditions: N2a mouse neuroblastoma cell viability; activity change, negative = cytotoxicity: at 92.2 µM (top of the series);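 note: cells exposed to compound for 40 h at 37 °C; plate controls were DMSO alone for no effect and tamoxifen control for full effect; nearly all actives have a fitted effect of over 45% in size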
In short: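 In this qHTS cytotoxicity screen, ATP-dependent luciferase luminescence reports viable N2a cells after a 40 hr compound exposure in complete culture medium. Potencies are AC50 values from standard Hill equation fits.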

[3] = Cell Viability - LYMP2-012 (AID 982); conditions: LYMP2-012 lymphoblastoid cell viability qHTS; series mostly up to 92.2 µM;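 note: cellular ATP by luciferase luminescence where a drop means cytotoxicity; cells exposed to compound for one day before reading; 0% = DMSO only and full loss = 92 µM tetraoctylammonium bromide; nearly all actives have a fitted effect of over 55% in size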
[4] = Cell Viability - LYMP2-014 (AID 983); conditions: LYMP2-014 lymphoblastoid cells, viability qHTS; series mostly up to 92.2 µM;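 note: cells exposed to compound for 24 h at 37 °C; plate controls were DMSO only for no effect and 92 µM tetraoctylammonium bromide for full effect; nearly all actives have a fitted effect of over 50% in size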
In short: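 Quantitative HTS in lymphoblastoid cells: 24 hr compound exposure, then CellTiter-Glo ATP luminescence. Positive control was tetraoctylammonium bromide, 6.4pM to 92 uM.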

[5] = Cell Viability - LYMP2-016 (AID 984); conditions: LYMP2-016 lymphoblastoid cell viability, qHTS; series mostly up to 92.2 µM; note: % is set by controls: 0 for no effect and ±100 for the full control effect; nearly all actives have a fitted effect of over 55% in size
In short: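 Acute toxicity in a Coriell human lymphoblastoid line is scored as loss of intracellular ATP over 24 h of treatment in complete medium. CellTiter-Glo signal is fitted across concentrations with the Hill equation to give AC50.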

[6] = Cell Viability - LYMP2-018 (AID 985); conditions: LYMP2-018 lymphoblastoid cells, viability (qHTS); series mostly up to 92.2 µM;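 note: plate controls were DMSO only for no effect and tetraoctylammonium bromide at 92 µM for full effect; nearly all actives have a fitted effect of over 50% in size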
In short: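 In this qHTS viability assay, cells are treated for 24 hr and cellular ATP is quantified by luciferase-based luminescence, with tetraoctylammonium bromide as positive control.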

[7] = Cell Viability - LYMP2-020 (AID 986); conditions: series mostly up to 92.2 µM;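 note: cells exposed to compound for 24 h at 37 °C; plate controls were DMSO only for no effect and tetraoctylammonium bromide at 92 µM for full effect; nearly all actives have a fitted effect of over 55% in size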
In short: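 Cells at 2500 per well receive a 24 hr compound exposure at 37 C. Viability is measured as ATP-dependent luciferase luminescence, with AC50 modeled from qHTS concentration-response curves.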

[8] = Cell Viability - LYMP2-022 (AID 987); conditions: LYMP2-022 lymphoblastoid cell viability; series mostly up to 92.2 µM;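 note: 0% = DMSO alone and full effect = tetraoctylammonium bromide at 92 µM; nearly all actives have a fitted effect of over 55% in size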
In short: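 In this qHTS cytotoxicity screen, compound titrations were incubated 24 hr at 37 C with human lymphoblastoid cells in complete medium. Luciferase-based ATP luminescence provided the viability signal.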

[9] = Cell Viability - LYMP2-024 (AID 988); conditions: LYMP2-024 lymphoblastoid cell viability; series mostly up to 92.2 µM;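 note: plate controls were DMSO only for no effect and 92 µM tetraoctylammonium bromide for full effect; nearly all actives have a fitted effect of over 60% in size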
In short: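 Cells at 2500 per well received compound for 24 hr after a 5 hr settling period. Viability was scored by CellTiter-Glo luminescence, with AC50 from Hill fits.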

[10] = Cell Viability - LYMP2-026 (AID 989); conditions: LYMP2-026 lymphoblastoid cell viability, qHTS; series mostly up to 92.2 µM;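 note: cells exposed to compound for 24 h at 37 °C; % is set by controls: 0 for no effect and ±100 for the full control effect; nearly all actives have a fitted effect of over 50% in size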
In short: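 Acute toxicity screen in complete culture medium, with 24 hr compound exposure at 37 C. Viability read as cellular ATP via luciferase reaction, with tetraoctylammonium bromide (6.4pM to 92 uM) as positive control.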

[11] = Cell Viability - LYMP1-002 - Assay at 24 hr (AID 993); conditions: LYMP1-002 lymphoblastoid cells viability; series mostly up to 92.2 µM; note: % is set by controls: 0 for no effect and ±100 for the full control effect
In short: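 Viability was judged from intracellular ATP using a luciferase read-out, following a 24-hour compound incubation at 37 C of lymphoblastoid cells seeded at 2500 per well. Concentration-response data were fitted to the Hill equation for AC50.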

[12] = biological target: Estrogen receptor (Homo sapiens) (UniProt P03372); test: qHTS assay for small molecule antagonists of estrogen receptor alpha signaling (AID 588513; active = well fitted curve in the direction sought with a large enough effect in the signal ratio, with a control signal flat, not every such curve was filed as active; the % refers to the signal ratio; note: % is set by controls: 0 for no effect and ±100 for the full control effect); conditions: ER-alpha-UAS-bla HEK293, beta-lactamase ratio, antagonist mode; series mostly up to 76.9 µM
Sequence of Estrogen receptor (Homo sapiens) (P03372 whole entry, looked up): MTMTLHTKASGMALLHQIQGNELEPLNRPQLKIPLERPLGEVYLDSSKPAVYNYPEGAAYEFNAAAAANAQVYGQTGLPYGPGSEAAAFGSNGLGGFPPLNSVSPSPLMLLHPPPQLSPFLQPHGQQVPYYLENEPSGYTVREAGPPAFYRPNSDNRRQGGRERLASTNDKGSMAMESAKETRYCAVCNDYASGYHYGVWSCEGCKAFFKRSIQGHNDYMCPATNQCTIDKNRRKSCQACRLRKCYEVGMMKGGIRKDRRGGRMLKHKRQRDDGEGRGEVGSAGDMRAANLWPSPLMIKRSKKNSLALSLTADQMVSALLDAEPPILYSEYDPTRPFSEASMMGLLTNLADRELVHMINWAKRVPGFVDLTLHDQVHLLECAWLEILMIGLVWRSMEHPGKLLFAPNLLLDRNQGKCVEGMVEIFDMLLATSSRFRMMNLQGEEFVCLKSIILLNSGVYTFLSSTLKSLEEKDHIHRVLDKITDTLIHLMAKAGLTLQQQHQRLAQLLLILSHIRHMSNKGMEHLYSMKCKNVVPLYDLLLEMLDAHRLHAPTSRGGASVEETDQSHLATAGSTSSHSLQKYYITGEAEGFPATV
In short: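 Cells were plated at 5000/well and incubated 4 h at 37 C. Compounds were added as 1:2 dilution series, duplicates. 17-beta-estradiol (0.5nM final) was added for 18 h before CCF4 detection.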

[13] = biological target: Thyroid hormone receptor beta (Homo sapiens) (UniProt P10828); test: qHTS assay for small molecule antagonists of thyroid hormone receptor beta signaling (AID 588547; active = well fitted inhibition curve with a large enough effect in the signal ratio, with a control signal flat, not every such curve was filed as active; the % refers to the signal ratio;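 note: cells stimulated with 0.4 nM T3 agonist during compound exposure; % is set by controls: 0 for no effect and ±100 for the full control effect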); conditions: TR-UAS-bla HEK293, beta-lactamase ratio, antagonist mode, 18 h
Sequence of Thyroid hormone receptor beta (Homo sapiens) (P10828 whole entry, looked up): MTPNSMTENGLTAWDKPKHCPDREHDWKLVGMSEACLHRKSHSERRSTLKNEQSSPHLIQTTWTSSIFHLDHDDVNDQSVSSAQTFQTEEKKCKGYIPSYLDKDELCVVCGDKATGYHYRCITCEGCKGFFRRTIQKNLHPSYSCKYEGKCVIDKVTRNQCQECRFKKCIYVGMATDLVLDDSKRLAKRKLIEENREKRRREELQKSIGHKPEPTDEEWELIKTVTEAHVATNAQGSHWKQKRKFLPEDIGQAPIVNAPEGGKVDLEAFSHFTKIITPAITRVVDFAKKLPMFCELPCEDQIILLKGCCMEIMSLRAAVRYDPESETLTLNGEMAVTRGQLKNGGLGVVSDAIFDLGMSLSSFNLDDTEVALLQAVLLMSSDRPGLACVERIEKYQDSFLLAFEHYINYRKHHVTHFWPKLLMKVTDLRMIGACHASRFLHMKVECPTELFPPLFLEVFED
In short: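 Inhibition of T3-driven (0.4nM final) beta-lactamase reporter activity was measured over 0.59 nM to 92 uM compound after 18 h at 37 C. The cells were GripTite HEK293 TR-UAS-bla in charcoal/dextran-stripped serum, with CCF4 ratio read-out and IC50 from Hill fits.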

[14] = qHTS assay for small molecule activators of the p53 signaling pathway (AID 651743; active = well fitted activation curve with a large enough effect in the signal ratio, not every such curve was filed as active; the % refers to the signal ratio; note: % of control where 0% means no effect); conditions: HCT-116 p53RE-bla, beta-lactamase FRET ratio, 16 h; activation: stronger effect = higher value
In short: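 A beta-lactamase reporter under p53 response element control, stably carried by HCT-116 cells, reported pathway activation. Test compounds were applied for 16 hours at 37 C, and fluorescence was measured 2 hours after adding the B/G FRET substrate.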

[15] = qHTS assay for small molecule disruptors of the mitochondrial membrane potential - 5 hr assay (AID 651755; calls by dose curve; note: % is set by controls: 0 for no effect and ±100 for the full control effect; nearly all actives have a fitted effect of over 40% in size); conditions: JC-1-type ratio dye; series mostly up to 92.2 µM
In short: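 Membrane-potential dye readout: red aggregate (540 ex/590 em) versus green monomer (490 ex/535 em) fluorescence after 30 min dye loading, following 5 hr compound exposure at 37C of overnight-plated HepG2 cells.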

[16] = qHTS assay for cell viability of the p53RE-bla HCT-116 cell line (AID 743292); conditions: p53RE-bla HCT-116 viability, ATP luminescence, 16 h; series mostly up to 95 µM
In short: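 Viability of compound-treated p53RE-bla HCT-116 cells is taken from ATP-dependent luciferase luminescence. Treatment lasts 16 h at 37 C after a 5 h settling period; detection follows 30 min at room temperature.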

[17] = S16 Schwann cell viability assay (CellTiter-Glo assay) (AID 624031); conditions: S16 rat Schwann cells viability, 24 h; series mostly up to 57.5 µM;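 note: native untransfected S16 rat Schwann cells; plate controls were DMSO-treated cells for no effect and cell-free wells for full effect; nearly all actives have a fitted effect of over 70% in size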
In short: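 Counter-screen for cytotoxicity: parental S16 rat Schwann cells lacking the PMP22 reporters, treated 24 h with compound, viability from cellular ATP by CellTiter-Glo luminescence, normalized to DMSO (0%) and no-cell wells.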

[18] = MultiTox-Fluor Cytotoxicity Assay - LYMP1-001 - Dead Cells (AID 946); conditions: LYMP1-001 lymphoblastoid cells, dead-cell protease fluorescence; series mostly up to 92.2 µM;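 note: 0% = DMSO and 100% = tetraoctylammonium bromide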
In short: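 Seed 2500 LYMP1-001 cells/well, incubate 5 hr at 37 C; add compound, 16 hr at 37 C; add MultiTox-Fluor reagent, 60 min RT; read dead-cell fluorescence Ex/Em=485/520. Normalize to DMSO and 15 uM tetraoctylammonium bromide.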

[19] = MultiTox-Fluor Cytotoxicity Assay - LYMP1-001 - Live Cells (AID 947); conditions: LYMP1-001 lymphoblastoid cells, live-cell protease fluorescence viability; series mostly up to 92.2 µM;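 note: 0% = DMSO only and full inhibition = tetraoctylammonium bromide control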
[20] = Cell Viability - LYMP2-004 (AID 966); conditions: LYMP2-004 lymphoblastoid cell viability, qHTS; series mostly up to 92.2 µM;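 note: plate controls were DMSO only for no effect and tetraoctylammonium bromide control for full effect; nearly all actives have a fitted effect of over 65% in size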
In short: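 Viable-cell number estimated from ATP luminescence (CellTiter-Glo) in 2500 human lymphoblastoid cells/well after 24 hr at 37 C with compound. AC50 fitted to the standard Hill equation.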

c1ccc2scnc2c1
inactive: Potency [1] > 92 µM | activity change, negative = cytotoxicity [2] -2.55% | Potency [3] | Potency [4] | Potency [5] | Potency [6] | Potency [7] | Potency [8] | Potency [9] | Potency [10] | Potency [11] | Potency [12] | activity change % (negative = inhibition) [13] 10.2% | activation [14] 0.66% | Potency [15] | Potency [16]

CCC(C)n1ncn(-c2ccc(N3CCN(c4ccc(OCC5COC(Cn6cncn6)(c6ccc(Cl)cc6Cl)O5)cc4)CC3)cc2)c1=O (stereo not drawn)
inactive: Potency [17]

O=S(=O)(O)c1ccccc1
inactive: Potency [1] > 92 µM | Potency [18] | Potency [19] | Potency [20] | Potency [3] | Potency [4] | Potency [5] | Potency [6] | Potency [7] | Potency [8] | Potency [9] | Potency [10] | Potency [11] | Potency [15]

O=C(O)c1ccccc1C(c1ccc(O)cc1)c1ccc(O)cc1
inactive: activity change, negative = cytotoxicity [2] 6.19% | Potency [18] | Potency [19] | Potency [20] | Potency [3] | Potency [4] | Potency [5] | Potency [6] | Potency [7] | Potency [8] | Potency [9] | Potency [10] | Potency [11] | Potency [12] | activity change % (negative = inhibition) [13] 4.41% and 9.59%

O[C@@H]([C@H](O)[C@@H](O)CBr)[C@@H](O)CBr
inactive: Potency [18] | Potency [19] | Potency [20] | Potency [3] | Potency [4] | Potency [5] | Potency [6] | Potency [7] | Potency [8] | Potency [9] | Potency [10] | Potency [11] | Potency [12] | activity change % (negative = inhibition) [13] -6.77% | activation [14] 4.39% | Potency [15] | Potency [16]

CO[C@@H]1[C@@H](OC2OC(C)C(OC3CC(C)(O)C(OC(=O)CC(C)C)C(C)O3)C(N(C)C)C2O)[C@@H](CC=O)C[C@@H](C)C(=O)/C=C\C2O[C@H]2C[C@@H](C)OC(=O)C[C@H]1OC(C)=O (stereo partly drawn)
inactive: Potency [17]

Cc1cccc(O)c1
inactive: activity change % (negative = inhibition) [13] -9.11% and -4.09% | activation [14] -5.47% and -2.85% | Potency [16]

CCC(=O)O[C@@H](OP(=O)(CCCCc1ccccc1)CC(=O)N1C[C@H](C2CCCCC2)C[C@H]1C(=O)O)C(C)C (stereo partly drawn)
inactive: Potency [17]

CC1(C)S[C@@H]2[C@H](NC(=O)COc3ccccc3)C(=O)N2[C@H]1C(=O)O
inactive: activation [14] -0.552% | Potency [16]

CC1CCC(C(C)C)C(OC(=O)c2ccccc2O)C1 (stereo not drawn)
inactive: Potency [17]

CO/N=C(/C(=O)N[C@@H]1C(=O)N2C(C(=O)O)=CCS[C@H]12)c1csc(N)n1
inactive: Potency [17]

O=[N+]([O-])c1cccc(Cl)c1Cl
inactive: Potency [1] > 92 µM | activity change, negative = cytotoxicity [2] -3.99% | Potency [18] | Potency [19] | Potency [20] | Potency [3] | Potency [4] | Potency [5] | Potency [6] | Potency [7] | Potency [8] | Potency [9] | Potency [10] | Potency [11] | Potency [12] | Potency [15]
